# Screens deposited in PubChem by National Center for Advancing Translational Sciences (NCATS).
# LASV entry inh – blocks Lassa virus binding to or entry into cells; Lassa virus pseudotype entry inhibition, cell reporter; Potency, µM (top dose mostly 37.9 µM), usual class: inhibitors; 300,000 compounds, 1.2% hits; calls by dose curve; tested in HEK293 cells; also: nearly all actives have a fitted effect of over 50% in size
# HCMV antiviral – inhibitors of human cytomegalovirus. HFF cells, HCMV-luciferase reporter, 72 h; stronger effect = lower value. activity change, negative = inhibition, % at 57.5 µM. 410,000 compounds, 4.5% hits; in the data active = activity change below about -60%; inconclusive = no clear call, values can overlap the other calls; inactive = above about -39%
#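 Inhibition of viral replication was scored as loss of reporter luminescence in HFFs infected with HCMV-luciferase (MOI 1 PFU/cell) for 72 h; compounds tested at 2 doses, normalized to buffer and Salinomycin controls.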
# VACV mCherry inh – inhibitors of vaccinia virus infection (mCherry reporter signal). Vaccinia virus mCherry reporter infection, fluorescence. Potency, µM (series often up to 36.5 µM), actives largely listed as inhibitors. 310,000 compounds, 0.63% hits; calls by dose curve; tested in A549 cells; also: nearly all actives have a fitted effect of over 35% in size
# Marburg entry inh – Marburg virus entry inhibition | Marburg virus pseudotyped entry inhibition, cell reporter | Potency, µM (series often up to 37.8 µM), actives largely listed as inhibitors | 300,000 compounds, 1.8% hits; calls by dose curve; tested in HEK293 cells
# HCV inhibitor – blocks hepatitis C virus; Huh7.5.1 HCVcc-Cre infection, luciferase reporter, 44 h; Potency, µM (top dose mostly 41.8 µM), usual class: inhibitors; 340,000 compounds, 3.4% hits; AID 651820; active = well fitted inhibition curve with a large enough effect; inconclusive = small, poorly fitted or top-dose-only effect, or another doubt; inactive = no such curve, though single readings can be large or run the other way
#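 After 44 h co-culture of compound, cells and HCVcc-Cre (~0.5 moi), substrate is added for 15 min at room temperature and luciferase measured over 15 sec. Cells were seeded at 1,000/well and pre-cultured 4 h.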
# VACV Venus inh – inhibitors of vaccinia virus (Venus reporter); Vaccinia virus Venus reporter expression, fluorescence; Potency, µM (top dose mostly 36.5 µM), hits mostly inhibitors; 330,000 compounds, 0.46% hits; AID 720580; calls by dose curve; tested in A549 cells; also: nearly all actives have a fitted effect of over 30% in size
# Hits are given with their value; – = inactive; ? = inconclusive; · = no result given; [ ] = remark or other dose. Compounds with a hit are over-represented: about 7.8% of the library has one in this group of screens.
SMILES,LASV entry inh,HCMV antiviral,VACV mCherry inh,Marburg entry inh,HCV inhibitor,VACV Venus inh
COc1ccc(NCc2cc3cc4c(cc3n(CC(=O)Nc3cc(C)ccc3C)c2=O)OCCO4)cc1,–,-73.2,?,·,·,–
COc1ccc(N=c2nc(-c3ccc(C)cc3)n(-c3ccccc3)s2)cc1,·,·,–,·,·,?
O=C(CCC1N=C2c3ccccc3N=C(SCc3cccc(F)c3)N2C1=O)NCCc1ccccc1 (stereo not given),?,–,–,·,·,–
O=C(Nc1cccc([N+](=O)[O-])c1)c1cccc(C(=O)Nc2cccc([N+](=O)[O-])c2)c1,·,–,–,·,–,?
Cc1cccc(NC(=O)CSc2nnc(CNC(=O)c3ccc(S(=O)(=O)N(C)C)cc3)n2-c2cccc(C)c2)c1,14µM,–,–,–,?,–
COc1ccc(/C=N/NC(=O)CC#N)cc1Oc1nc(Cl)ncc1F,·,–,·,·,–,·
Fc1ccc([C@@H]2CCNC[C@H]2COc2ccc3c(c2)OCO3)cc1,?,?,?,16µM,?,?
Cc1noc(/C=C/c2ccccc2F)c1S(=O)(=O)N1CCC(C(=O)N2CCOc3ccccc32)CC1,–,–,–[7.34 µM],·,·,–[7.34 µM]
O=S(=O)(NCc1ccc(Cl)cc1)c1ccc(Br)cc1C1CC[C@@H](O)C1 (stereo not given in full),·,–,·,·,·,·
COc1ccc(N/C=C/C(=O)c2ccccc2)cc1,·,–,·,·,–,·
CCOc1ccc(NC(=O)COC(=O)c2ccccc2OCC(=O)N(C)C)cc1,·,·,–,·,·,–
C/C(=N/O)C(=O)NCCCNCCCN(C)C,·,·,·,–,·,·
Cc1ccccc1NC1=NCC(c2ccc([N+](=O)[O-])cc2)S1 (stereo not given),–,?,11µM,?,–,13µM
COc1ccc(N(CC(=O)N2CCN(c3cccc(C)c3)C(C)C2)S(=O)(=O)c2c(C)n[nH]c2C)cc1 (stereo not given),?,-76.5,–,?,–,–
COc1ccc(/C=C/C(=O)Nc2cccc(S(=O)(=O)N3CCCC3)c2)cc1OC,?,?,–,?,10µM,–
Cc1ccccc1-n1ncc2c(SCC(=O)NCc3cccs3)ncnc21,?,–,–,?,22µM,?
CCC(C(=O)NC1CCCC1)N(Cc1ccccc1Cl)C(=O)c1snc(C(N)=O)c1N (stereo not given),·,–,–,?,?,–
CCN(CC)c1cc(C)c2cc(NC(=O)c3ccc(OC)c(OC)c3)ccc2n1,?,-89,–,?,·,–
O=C1[C@@H]2[C@H]3[C@H](O)[C@H](O)CC(=NOC[C@@H](O)COCc4ccco4)[C@H]3CC[C@H]2C(=O)N1C[C@@H]1CCCO1,·,·,·,–,·,·
COc1ccc(N2CCN(c3oc(-c4ccc(OC)c(OC)c4)nc3C#N)CC2)cc1,–,–,–,–,–,–
Cc1ccc(-n2ncc3c(NCCc4ccccc4)ncnc32)cc1,–,–,–,·,·,–
O=C(NCCCN1CCOCC1)c1ccc(Cl)c([N+](=O)[O-])c1,–,–,–[7.34 µM],–,–,–[7.34 µM]
COc1ccccc1-n1cnnc1SCC(=O)NC1CCCCC1,·,-82.8,·,·,–,·
CCOc1ccc(/C=N/NC(=O)c2[nH]c3ccc(C)cc3c2C)cc1,?,–,–,?,?,–
COc1ccc(CN2CCCC(n3cc(C(=O)NC4CCCC4)nn3)C2)c(O)c1 (stereo not given),·,·,–,·,·,–
SMILES,LASV entry inh,HCMV antiviral,VACV mCherry inh,Marburg entry inh,HCV inhibitor,VACV Venus inh
CCN1CCN(C(=O)c2ccc3c(c2)N(Cc2ccc(C)cc2)CCS3)CC1,·,-85,·,·,–,·
CCN(CC)c1cc(C)c2cc(NC(=O)c3cccc(F)c3)ccc2n1,–,?,–,?,·,–
CC(=O)Nc1nc(-c2ccc3c(c2)CCO3)cs1,·,-76,·,·,–,·
O=C(Nc1nccs1)C1CC(=O)N(c2ccc(Cl)cc2)C1 (stereo not given),–,–,–,–,–,–
Cc1ccccc1Cn1cc(NC(=O)c2cc3nc(-c4ccco4)cc(C(F)(F)F)n3n2)cn1,–,–,?,–,10µM,–
OC(C[n+]1c(Cl)ccc2ccccc21)c1ccccc1 (stereo not given),·,·,–,·,·,–
O=C1N/C(=N/O)S/C1=C/c1cccc([N+](=O)[O-])c1,–,–,–,–,–,–
C[C@H]1[C@@H](NC(=O)Nc2ccc(F)cc2)CC[C@@]23CCCN2C(=O)CCC[C@@H]13,·,–,·,·,·,·
COc1cccc(-c2csc3ncnc(Sc4nnnn4C)c23)c1,·,-99.4,·,·,·,·
COc1cccc2c1C(=O)C=C(C)C2=O,11µM,–,–,11µM,?,–
CN(C)S(=O)(=O)c1cccc(NC(=O)CCc2nc3sc4c(c3c(=O)[nH]2)CCCC4)c1,·,-67.2,·,·,?,·
COc1cccc(CNC(=O)N2CCN(S(=O)(=O)c3ccc(Cl)cc3)CC2)c1,–,-60.7,–,–,–,–
CC(=O)c1ccc(S(=O)(=O)N2CCN(CC(=O)Nc3ccnn3C3CCCC3)CC2)cc1,·,–,·,·,–,·
CCOc1ccc(CN(C)C(=O)CCc2ccc(S(=O)(=O)N3CCCCCC3)cc2)cc1,·,-60,·,·,4µM,·
CN(C)S(=O)(=O)N1CCCC(C(=O)c2ccc(-c3ccccc3)c(F)c2)C1 (stereo not given),?,–,·,?,22µM,·
CCOCCCn1c(=N)c(C(=O)NCc2cccnc2)cc2c(=O)n3cc(C)ccc3nc21,–,-67,–,–,·,–
CNC[C@@H]1OCc2cnnn2CCCC(=O)N([C@@H](C)CO)C[C@H]1C,·,–,·,·,·,·
CCC(=O)NCc1csc(-c2cccs2)n1,?,-70.3,–,?,–,–
COc1ccc(Cn2c(=O)n(-c3ccc(F)c(Cl)c3)c(=O)c3c2c2cc(OC)ccc2n3C)cc1,–,–,–,·,·,–
Cc1csc(CNc2ncnc3ccc(-c4ccoc4)cc23)c1,·,-86,·,·,·,·
CCn1c(/C=C/c2ccccc2Cl)nc2ccccc2c1=O,–,-79,–,–,–,–
Cc1ccc(-c2cc(C(F)F)nc(NCc3cccs3)n2)cc1,?,–,–,–,?,–
Cc1cc(C(=O)Nc2ccccc2-c2nc(CNC(=O)C3(C)CCCCC3)c(C)o2)c(C)o1,·,·,–,·,·,–
O=C(c1ccc2c3c(cccc13)CC2)C1CCCN(Cc2ccncc2)C1 (stereo not given),·,-69,·,·,?,·
Cc1ccc(Cn2cc(C=O)c3ccccc32)cc1,?,–,–,1.4µM,–,–
Cc1ccc(S(=O)(=O)N(CC(=O)N2CCC(C)CC2)Cc2ccccc2F)cc1,?,-62.6,·,?,–,·
CCOc1ccc2nc(C)cc(Nc3ccccc3OCC)c2c1,?,?,–,·,·,–
CC(=O)c1ccc(N2CCN(S(=O)(=O)c3cc(-c4onc(C)c4C)ccc3C)CC2)cc1,–,-67,?,·,·,?
Cn1c(=O)c2c(nc(NCCO)n2CCCc2ccccc2)n(C)c1=O,·,–,·,·,16µM,·
CCN(c1ccc(OC)cc1)S(=O)(=O)c1ccc(-c2cc(C)no2)s1,·,-76,·,·,–,·
